According to PubChem BioAssay AID1159580 (chemical genetic matrix, 2015):
The whole screen tested about 5,500 compounds, of which about 2,000 (36%) were called active. About 18% were inconclusive and are not listed. Rule as the data show it: active = normalized growth mostly below about 0.91 (no sharp cut-off); inconclusive = no clear call, values can overlap the other calls; inactive = mostly above about 0.92. This is one part of the list.

Assay: chemical genetic growth profiling, strain panel (AID 1159580);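 also: tested at 20 µM; growth read once vehicle control cultures reached saturation at 30 °C; 1 = growth at the plate median or of vehicle wells; lower values mean less growth of the strain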
Conditions: growth OD

Measured: normalized growth

CNCc1ccccc1
inactive: S. cerevisiae deletion strains, locus YJR066W, strain TOR1, stronger effect = lower value 0.978 | S. cerevisiae deletion strains, locus YKL009W, strain mrt4, stronger effect = lower value 0.999 | S. cerevisiae deletion strains, locus YKL068W, stronger effect = lower value 0.981 | S. cerevisiae deletion strains, locus YKL085W, strain MDH1 (second series), stronger effect = lower value 0.976 | S. cerevisiae deletion strains, locus YKL085W, strain MDH1, stronger effect = lower value 0.976 | S. cerevisiae deletion strains, locus YKL160W, strain elf1, stronger effect = lower value 1 | S. cerevisiae deletion strains, locus YKL190W, strain CNB1, stronger effect = lower value 0.996 | S. cerevisiae deletion strains, locus YKR001C, strain vps1, stronger effect = lower value 1.04 | S. cerevisiae deletion strains, locus YKR026C, strain gcn3, stronger effect = lower value 1.03 | S. cerevisiae deletion strains, locus YKR091W, strain srl3, stronger effect = lower value 1.02 | S. cerevisiae deletion strains, locus YLL001W, strain dnm1, stronger effect = lower value 1.02 | S. cerevisiae deletion strains, locus YLL026W, stronger effect = lower value 1.01 | S. cerevisiae deletion strains, locus YLL041C, strain sdh2, stronger effect = lower value 1.02 | S. cerevisiae deletion strains, locus YLR027C, strain aat2, stronger effect = lower value 0.997 | S. cerevisiae deletion strains, locus YLR039C, strain RIC1, stronger effect = lower value 1.01 | S. cerevisiae deletion strains, locus YLR058C, strain SHM2, stronger effect = lower value 0.973 | S. cerevisiae deletion strains, locus YLR102C, strain apc9, stronger effect = lower value 0.99 | S. cerevisiae deletion strains, locus YLR113W, strain HOG1, stronger effect = lower value 0.981 | S. cerevisiae deletion strains, locus YLR221C, strain rsa3, stronger effect = lower value 1.01 | S. cerevisiae deletion strains, locus YLR258W, strain gsy2, stronger effect = lower value 1.03 | S. cerevisiae deletion strains, locus YLR262C, strain YPT6 (second series), stronger effect = lower value 1.01 | S. cerevisiae deletion strains, locus YLR262C, strain YPT6, stronger effect = lower value 1 | S. cerevisiae deletion strains, locus YLR268W, strain sec22, stronger effect = lower value 1.03 | S. cerevisiae deletion strains, locus YLR320W, strain mms22, stronger effect = lower value 1.02 | S. cerevisiae deletion strains, locus YLR330W, strain CHS5, stronger effect = lower value 0.999 | S. cerevisiae deletion strains, locus YLR342W, strain FKS1 (second series), stronger effect = lower value 1.05 | S. cerevisiae deletion strains, locus YLR342W, strain FKS1, stronger effect = lower value 1.02 | S. cerevisiae deletion strains, locus YLR357W, strain rsc2, stronger effect = lower value 1.02 | S. cerevisiae deletion strains, locus YLR370C, strain arc18, stronger effect = lower value 1.02 | S. cerevisiae deletion strains, locus YLR371W, strain rom2, stronger effect = lower value 0.999 | S. cerevisiae deletion strains, locus YLR384C, strain iki3, stronger effect = lower value 1 | S. cerevisiae deletion strains, locus YLR418C, strain cdc73, stronger effect = lower value 0.991 | S. cerevisiae deletion strains, locus YML016C, strain PPZ1, stronger effect = lower value 0.996 | S. cerevisiae deletion strains, locus YML032C, strain rad52, stronger effect = lower value 0.949 | S. cerevisiae deletion strains, locus YML120C, strain ndi1, stronger effect = lower value 1.02 | S. cerevisiae deletion strains, locus YML124C, strain tub3, stronger effect = lower value 0.983 | S. cerevisiae deletion strains, locus YMR058W, strain fet3, stronger effect = lower value 0.97 | S. cerevisiae deletion strains, locus YMR078C, strain ctf18, stronger effect = lower value 0.987 | S. cerevisiae deletion strains, locus YMR125W, strain sto1, stronger effect = lower value 1.02 | S. cerevisiae deletion strains, locus YMR129W, stronger effect = lower value 1.02 | S. cerevisiae deletion strains, locus YMR205C, strain PFK2, stronger effect = lower value 1.03 | S. cerevisiae deletion strains, locus YMR223W, strain ubp8, stronger effect = lower value 0.969 | S. cerevisiae deletion strains, locus YMR231W, strain pep5, stronger effect = lower value 0.99 | S. cerevisiae deletion strains, locus YMR263W, strain SAP30, stronger effect = lower value 0.992 | S. cerevisiae deletion strains, locus YMR307W, strain GAS1, stronger effect = lower value 0.914 | S. cerevisiae deletion strains, locus YNL067W, strain RPL9B, stronger effect = lower value 0.984 | S. cerevisiae deletion strains, locus YNL071W, strain lat1, stronger effect = lower value 1.03 | S. cerevisiae deletion strains, locus YNL153C, strain GIM3, stronger effect = lower value 0.978 | S. cerevisiae deletion strains, locus YNL183C, strain NPR1, stronger effect = lower value 0.91 | S. cerevisiae deletion strains, locus YNL209W, strain ssb2, stronger effect = lower value 1.01 | S. cerevisiae deletion strains, locus YNL233W, strain BNI4, stronger effect = lower value 1.01 | S. cerevisiae deletion strains, locus YNL248C, strain rpa49, stronger effect = lower value 1.03 | S. cerevisiae deletion strains, locus YNL250W, strain rad50, stronger effect = lower value 0.981 | S. cerevisiae deletion strains, locus YNL271C, strain bni1, stronger effect = lower value 0.994 | S. cerevisiae deletion strains, locus YNL298W, strain CLA4, stronger effect = lower value 0.988 | S. cerevisiae deletion strains, locus YNL307C, strain MCK1, stronger effect = lower value 1.01 | S. cerevisiae deletion strains, locus YNL322C, strain KRE1 (second series), stronger effect = lower value 1.02 | S. cerevisiae deletion strains, locus YNL322C, strain KRE1, stronger effect = lower value 0.994 | S. cerevisiae deletion strains, locus YNR049C, strain mso1, stronger effect = lower value 1.02 | S. cerevisiae deletion strains, locus YNR052C, strain pop2, stronger effect = lower value 0.991 | S. cerevisiae deletion strains, locus YOL006C, strain TOP1, stronger effect = lower value 1.1 | S. cerevisiae deletion strains, locus YOL012C, strain htz1 1.52 | S. cerevisiae deletion strains, locus YOL147C, strain pex11, stronger effect = lower value 0.989 | S. cerevisiae deletion strains, locus YOR001W, strain rrp6, stronger effect = lower value 1.01 | S. cerevisiae deletion strains, locus YOR061W, strain CKA2, stronger effect = lower value 0.983 | S. cerevisiae deletion strains, locus YOR069W, strain VPS5, stronger effect = lower value 1 | S. cerevisiae deletion strains, locus YOR070C, strain gyp1, stronger effect = lower value 1.01 | S. cerevisiae deletion strains, locus YOR080W, strain dia2, stronger effect = lower value 1.02 | S. cerevisiae deletion strains, locus YOR083W, strain WHI5, stronger effect = lower value 1.01 | S. cerevisiae deletion strains, locus YOR106W, strain vam3, stronger effect = lower value 1.04 | S. cerevisiae deletion strains, locus YOR136W, strain idh2, stronger effect = lower value 0.996 | S. cerevisiae deletion strains, locus YOR144C, strain elg1, stronger effect = lower value 0.991 | S. cerevisiae deletion strains, locus YOR184W, strain ser1, stronger effect = lower value 1 | S. cerevisiae deletion strains, locus YOR231W, strain MKK1, stronger effect = lower value 0.987 | S. cerevisiae deletion strains, locus YOR265W, strain rbl2, stronger effect = lower value 1.01 | S. cerevisiae deletion strains, locus YOR270C, strain vph1, stronger effect = lower value 1.08 | S. cerevisiae deletion strains, locus YOR290C, strain snf2, stronger effect = lower value 1.02 | S. cerevisiae deletion strains, locus YOR316C, strain cot1, stronger effect = lower value 0.986 | S. cerevisiae deletion strains, locus YPL051W, strain arl3, stronger effect = lower value 1 | S. cerevisiae deletion strains, locus YPL055C, strain LGE1, stronger effect = lower value 0.993 | S. cerevisiae deletion strains, locus YPL078C, strain atp4, stronger effect = lower value 1.02 | S. cerevisiae deletion strains, locus YPL106C, strain sse1, stronger effect = lower value 1.01 | S. cerevisiae deletion strains, locus YPL240C, strain hsp82, stronger effect = lower value 1.02 | S. cerevisiae deletion strains, locus YPL241C, strain CIN2, stronger effect = lower value 0.995 | S. cerevisiae deletion strains, locus YPL256C, strain CLN2, stronger effect = lower value 0.973 | S. cerevisiae deletion strains, locus YPR119W, strain clb2, stronger effect = lower value 0.991 | S. cerevisiae deletion strains, locus YPR141C, strain kar3, stronger effect = lower value 0.975 | S. cerevisiae deletion strains, locus YPR163C, strain tif3, stronger effect = lower value 0.979 | S. cerevisiae deletion strains, locus YPR167C, strain met16, stronger effect = lower value 0.982 | S. cerevisiae deletion strains, strain wtn01, stronger effect = lower value 1.06 | S. cerevisiae strains, strain wild type, stronger effect = lower value 0.992
